This is part of a sample that, as a whole, favours compounds with a hit. Of some 83,000 tested, about 20% had one in any assay.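 For each line, cells grew in 96-well plates with the test compound present at a single concentration for 48 hours.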 The source made the active and inactive calls. Rule for the calls: active = growth percent below 10; inactive = the rest.
Test system: MDA-MB-468 breast
Assay: NCI-60 one-dose screen, 48 h (100 = growth as untreated, 0 = no growth, -100 = all killed)
Conditions: 10 µM unless noted

Row | Compound | growth
1 | Oc1cc(O)c2c(c1)O[C@H](c1ccc(O)c(O)c1)[C@@H](O)C2 | 115% (inactive)
2 | Cc1ccc(Nc2c(C(N)=O)cnc3ccc(S(=O)(=O)Nc4cc(C)on4)cc23)cc1 | 92.4% (inactive)
3 | O=C(CSc1nnc(-c2cccs2)n1-c1ccccc1)Nc1ccc(F)cc1 | 88.7% (inactive)
4 | Cc1n(Cc2ccc3ccccc3c2)cc[n+]1Cc1ccc2ccccc2c1 | -22.8% (active)
5 | CSc1nc2c(c(=O)n1C)N=C1c3ccccc3C(=O)C1C(c1ccccc1)N2 (stereo not given) | 54.8% (inactive)
6 | O=Cc1cc2ccccc2nc1Oc1ccc(C(F)(F)F)cc1 | 90.7% (inactive)
7 | O=C1CSC(c2ccc(O)cc2)N1c1nnc(Cn2cnnc2)o1 (stereo not given) | 48% (inactive)
8 | Nc1cc(Cl)c(S(N)(=O)=O)cc1S(N)(=O)=O | 99.3% (inactive)
9 | Cc1c(C(N)=O)sc2nc(SCC(=O)Nc3ccc(Cl)cc3)n(-c3ccccc3)c(=O)c12 | 106% (inactive)
10 | CC/C=C\C[C@H](O)C/C=C1/C(=O)C=C[C@@]1(C)C/C=C\CCCC(=O)OC | 105% (inactive)
11 | CSC1=C(N)C(=O)c2[nH]cc(CO)c2C1=N | -73.5% (active)
12 | Cc1cc(NC(=O)c2ccc(C)c(Nc3nccc(-c4cccnc4)n3)c2)cc(-n2cnc(C)c2)c1 | -18.1% (active)
13 | OC[C@@H](O)[C@@H](O)CO | 102% (inactive)
14 | Cc1ccc(S(=O)(=O)NC(CCC(=O)Nc2ccccc2)C(=O)Nc2ccccc2)cc1 (stereo not given) | -20.6% (active)
15 | COc1ccc(C2(O)CCCCC2)cc1 | 95.2% (inactive)
16 | COc1ccc(-c2nc3ccccn3c2-c2nnc(-c3cc(OC)c(OC)c(OC)c3)o2)cc1 | 44.3% (inactive)
17 | CN1CCN(CCCOc2ccc3nc(Nc4ccc(Cl)c(C(F)(F)F)c4)ccc3c2)CC1 | 69.5% (inactive)
18 | CCOC(=O)C(CC)n1c(=O)c2cc(OC)c(OC)cc2c2cnc3[nH]ccc3c21 (stereo not given) | 84.2% (inactive)
19 | O=C(CCc1nnc2sc(-c3ccccc3)nn12)c1nc2ccccc2[nH]1 | 87.3% (inactive)
20 | Nc1nc(N)c(N=Nc2c(Br)cc(S(N)(=O)=O)cc2Br)c(N)n1 | 54% (inactive)

Row | Compound | growth
21 | O=C(NC(Cc1ccc(O)cc1)C(=O)N=Nc1c(O)[nH]c2ccccc12)c1ccccc1 (stereo not given) | 109% (inactive)
22 | CCN1C(=O)N(c2ccccc2)C2Nn3c(s/c(=C4\C(=O)N(C(C)C)c5ccccc54)c3=O)=NC21 (stereo not given) | 108% (inactive)
23 | CC(C)(C)NC/C(=C\c1ccccc1)C(=O)c1ccccc1 | -50.5% (active)
24 | C#CCC#CCN1CCC[C@H]1C(=O)NCC(=O)OC | 99.1% (inactive)
25 | O=c1c2ccccc2oc2ccc(OCCCCCCN3CCCCCC3)cc12 | 20.2% (inactive)
26 | CC1=N[C@@H]2CN(C(=O)OC(C)(C)C)C[C@@H]2n2c1cc1ccccc1c2=O | 111% (inactive)
27 | CCOC(=O)c1cc(N)nc2ccccc12 | 106% (inactive)
28 | C#CC#CC#CC#CC#CC#CC#CC#CC[C@H]1OC[C@@H](COC(=O)O[C@@H](C(=O)O[C@H]2C[C@@]3(O)[C@@H](OC(=O)c4ccccc4)[C@@H]4[C@]5(OC(C)=O)CO[C@@H]5C[C@H](O)[C@@]4(C)C(=O)[C@H](OC(C)=O)C(=C2C)C3(C)C)[C@@H](NC(=O)c2ccccc2)c2ccccc2)O1 | 14.2% (inactive)
29 | CCCCCCC1(/C=N/NC(N)=O)NC(=O)NC1=O (stereo not given) | 92.1% (inactive)
30 | Cc1cc(O)c(C2=NN(c3ccc(S(N)(=O)=O)cc3)C(c3ccccc3O)C2)cc1Cl (stereo not given) | 17.2% (inactive)
31 | COc1ccccc1/C=C/C(=O)/C=C/c1ccccc1O | -56.1% (active)
32 | CN(C)CCCn1c2c(c3ccc(-c4ccn[nH]4)cc3c1=O)C(=O)c1ccccc1-2 | 35% (inactive)
33 | COc1ccc(-c2nn(-c3ccccc3)cc2/C=C/C(=O)OCc2cn(-c3ccc(F)c(Cl)c3)nn2)cc1 | 72.2% (inactive)
34 | COc1ccc(-c2nc(SCC(C)C)nc(N/N=C(/C)c3ccc(OC)c(OC)c3)c2C#N)cc1 | 91.5% (inactive)
35 | COC(=O)c1nc(-c2ccc(C)cc2)oc1N1CCOCC1 | 82.1% (inactive)
36 | O=C(Nc1ccc(OS(=O)(=O)c2ccc(F)cc2)cc1)C12CC3CC(CC(C3)C1)C2 | 39.4% (inactive)
37 | CS(=O)(=O)Nc1cccc(C(=O)NCc2ccc(N3CCOCC3)cc2)c1 | 93% (inactive)
38 | O=c1cn[nH]c2ccc(Br)cc12 | 109% (inactive)
39 | COc1cc(-c2ccc(NC(=O)NC3CC3)c(OC)c2)ccc1NC(=O)NC1CC1 | 88.8% (inactive)
40 | Oc1cccc2ccc(N/N=C/c3cc(CN4CCCCC4)c(O)c4ncccc34)nc12 | -26.3% (active)
